Experimental data reported in PubChem BioAssay (NCI).
Compounds without any hit were thinned out: in the full panel of roughly 83,000, 20% have a hit.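 Cells were grown in 96-well plates and exposed to the test compound at a single concentration for 48 hours; results are reported as percent growth, with values below 10 considered active.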 A number with no mark means an inactive call. The source made the active and inactive calls.

What follows are compounds tested on MDA-MB-468 breast (assay: NCI-60 one-dose screen, 48 h (100 = growth as untreated, 0 = no growth, -100 = all killed)). Settings: 10 µM unless noted.
In the case of `COC(=O)c1ccccc1C(=O)c1c(C)cc(C)cc1C`, the growth is reported as 103%.
In the case of `CC1OC(n2c3ccccc3c3c4c(c5c6ccccc6[nH]c5c32)C(=O)N(CCN[C@H]2CCC[C@@H]2N)C4=O)CC(O)C1O` (stereo not given in full), the growth is reported as -20% (active).
For `CC(C)N(CCNc1nc(C(Cl)(Cl)Cl)nc2cc(Cl)ccc12)C(C)C`, the growth was -50% (active).
`O=C(Cn1c[n+](CC(=O)c2ccc(-c3ccccc3)cc2)c2ccccc21)Nc1cccc2cccnc12` was tested, and the growth was -6.11% (active).
`C[C@]12CC[C@@H]3c4ccc(O)c([N+](=O)[O-])c4CC[C@H]3[C@@H]1CCC2=O` showed a growth of 71%.
Compound `CCOC(=O)C(Cc1ccc(OC)cc1)C(=O)OCC` has a growth of 55.3%.
Work on `CN(C)c1ccc(/C=N/Nc2nnc3n2N=C(c2ccc(Cl)cc2)CS3)cc1` yielded a growth of 104%.
With `CSc1nc2sc3c(c2c(=O)n1-c1ccc([N+](=O)[O-])cc1)CCCCC3` the growth was 83%.
`O=C(CNc1ncco1)Nc1ccc(S(=O)(=O)c2ccc(NC(=O)CNc3ncco3)cc2)cc1` was tested, and the growth was -61.7% (active).
`NS(=O)(=O)c1ccc(N=Nc2ccc(-c3nn4cc(-c5ccccc5)nc4s3)cc2)cc1` showed a growth of 100%.
Work on `COC(=O)C(N)CC(C)C` (stereo not given) yielded a growth of 98%.
`CN(C)C(=O)c1ccccc1-n1cnc2ccccc2c1=O` gave a growth of 100%.
In the case of `COc1ccc2c(c1)C(=O)c1c-2c(OCCN(C)C)nc2cc(OC)ccc12`, the growth is reported as 15.9%.
Work on `COc1ccc(Oc2nc(NC3CCCC3)nc(Sc3ccc(OC)cc3)n2)cc1` yielded a growth of 93%.
Work on `COC(=O)[C@]12CCC(C)(C)C[C@H]1[C@H]1/C(=N/OCCc3nn[nH]n3)C[C@@H]3[C@@]4(C)CC[C@H](OC(C)=O)C(C)(C)[C@@H]4CC[C@@]3(C)[C@]1(C)CC2` yielded a growth of 17.3%.
With `Cc1ccc(O)c(N)c1` the growth was 98.9%.
`C=C1C(=O)O[C@H]2[C@H]1CC/C(COC(=O)NCCc1c[nH]c3ccccc13)=C\CC[C@@]1(C)O[C@@H]21` was tested, and the growth was -6.71% (active).
`C/C(=C\CCc1ccoc1)CC/C=C(\C)CCCC1COC(=O)C1` (stereo not given) gave a growth of 97.4%.
Compound `O=[N+]([O-])c1ccc2c(c1)Cc1ccccc1-2` has a growth of 84.1%.
Work on `Cn1nc(CC#N)c2c(=N)n(N)cnc21` yielded a growth of 106%.
`O=C1Nc2ccccc2/C1=C/c1cn(C[C@@H](O)Cn2c3ccccc3c(=O)c3ccccc32)c2ccccc12` gave a growth of 79.6%.
In the case of `Cn1cc(-c2nc(-c3c[nH]c4c(Cl)nccc34)cs2)c2ccccc21`, the growth is reported as 8.74% (active).
Compound `O[C@@H](c1cc(C(F)(F)F)nc2c(C(F)(F)F)cccc12)[C@H]1CCCCN1` has a growth of 42.6%.
In the case of `O=C1NC(=S)S/C1=C\c1cc(Br)ccc1O`, the growth is reported as 112%.
With `O=C(Cn1cc(CN2CCCCCC2)nn1)Nc1ccc2c(ccn2Cc2ccccc2)c1` the growth was 74.9%.
Compound `COc1cc(/C=C2\C(=O)Nc3ccc(Br)cc32)cc(OC)c1OC` has a growth of 16.9%.
`O=C1C2C3C=CC(O3)C2C(=O)N1Nc1ccccc1` (stereo not given) was tested, and the growth was 105%.
Compound `CCOC(=O)c1c(Nc2ccccc2)nn2c(-c3ccc(Br)cc3)ccnc12` has a growth of 67.5%.
`NC[C@@H]1O[C@H](O[C@@H]2[C@@H](CO)OC(O[C@@H]3[C@@H](O)[C@H](N)C[C@H](N)[C@H]3OC3O[C@H](CN)[C@@H](O)[C@H](O)[C@H]3N)[C@@H]2O)[C@H](N)[C@@H](O)[C@@H]1O` (stereo not given in full) was tested, and the growth was 110%.
`CCCCCCCNc1nc(C=O)ncc1-c1ccc(C(F)(F)F)cc1` was tested, and the growth was 103%.
With `C=CCn1c(SCC(=O)Nc2ccc(C(=O)/C=C/c3ccccc3)cc2)nnc1-c1ccc(OC)c(OC)c1` the growth was 59.5%.
Work on `Cc1cc2cc3cc(C)c(N(C)C)cc3[n+](C)c2cc1N(C)C` yielded a growth of 27.1%.
`C(CCCSC1=NCCN1)CCSC1=NCCN1` gave a growth of 92%.
With `CCN1C(=O)N(CC)C2Nn3c(s/c(=C\c4ccccc4Br)c3=O)=NC21` (stereo not given) the growth was 12.3%.
`Cn1ccc2c1CC1CN(Cc3ccco3)C(=O)C1C2C(=O)O` (stereo not given) was tested, and the growth was 104%.
`CCN(CCO)CC(C)Nc1ccc([N+](=O)[O-])c2sc3ccccc3c(=O)c12` (stereo not given) gave a growth of 21%.
`C=CCn1c(SCC(=O)Nc2cccc(C(=O)/C=C/c3cccc([N+](=O)[O-])c3)c2)nc2ccccc2c1=O` gave a growth of 89.2%.
With `COc1cc2c(c(OC)c1OC)CCC(c1cccc(C(=O)Nc3ccccc3Br)c1)O2` (stereo not given) the growth was 85.2%.
In the case of `C=C1C(=O)O[C@H]2[C@H]1CC/C(COC(=O)NCCc1ccc(OC)cc1)=C\CC[C@@]1(C)O[C@@H]21`, the growth is reported as -2.57% (active).
With `CCCCCCCCCCCCCCCCNCCC[C@@H](C)[C@H]1CC[C@H]2[C@@H]3[C@H](OCCCN)C[C@@H]4C[C@H](OCCCN)CC[C@]4(C)[C@H]3C[C@H](OCCCN)[C@]12C` the growth was -55.2% (active).
